# Measured values as given in PubChem BioAssay AID485313 (National Center for Advancing Translational Sciences (NCATS), 2010).
# Screen size: about 320,000 compounds; about 7,600 (2.4%) were called active. Another 3% or so got no clear call; they are omitted. Calls follow the shape of the dose curve; as a rule, active = well fitted activation curve with a large enough effect; inconclusive = small, poorly fitted or top-dose-only effect; inactive = no such curve, though single readings can be large or run the other way. The list comes from a sample in which actives are over-represented; it also holds similar structures and randomly drawn compounds.
# Assay: qHTS Assay for NPC1 Promoter Activators; also: nearly all actives have a fitted effect of over 60% in size;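 as to activation: reporter is driven by a mutant NPC1 promoter; % of control where 0% means no effect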
# Settings: Huh7 NPC1 promoter luciferase reporter, 24 h; series mostly up to 9.22 µM; activation: at the top concentration
# Procedure, shortened: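 Compounds in DMSO were transferred onto Huh7 NPC1-luciferase reporter cells pre-incubated 2 h; after 24 h at 37 °C, Amplite reagent was dispensed and luminescence recorded 10 min later.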
# Potency is read from the fitted curve at half-maximal effect.
Compound,activation,Potency
Cc1nonc1NC(=O)CSc1nc2ccccc2cc1C#N,2.61% (inactive),
Cc1[nH]n(C)c(=O)c1C(=O)c1c(-c2c(Cl)cccc2Cl)noc1C,10.9% (inactive),
Cc1nn(-c2ccc([N+](=O)[O-])cc2)c(N)c1-c1ccccc1,,1.58 µM (active)
CCOC(=O)c1cn(CC(=O)Nc2ccc(C(C)C)cc2)nn1,1.15% (inactive),
Cc1ccccc1-c1nc(C#N)c(NCc2ccco2)o1,-1.82% (inactive),
O=C(Nc1ccccc1N1CCOCC1)c1ccncc1,1.48% (inactive),
Cc1noc(NS(=O)(=O)c2ccc(N/C=C/C(=O)c3ccccc3)cc2)c1C,9.13% (inactive),
Cc1ccc(S(=O)(=O)N2CCCCC2)cc1NC(=O)[C@@H]1CCCN1C(=O)c1cccs1,0.681% (inactive),
COc1cccc(C(=O)NCCSc2ccc(Br)cc2)c1,-7.75% (inactive),
CC(=O)c1ccccc1NC(=O)C1CC(=O)N(c2ccc3c(c2)OCCO3)C1 (configuration not stated),-3.76% (inactive),
CC(C)CCNC(=O)c1ccc2c(Cl)c3c(nc2c1)CCC3,,2 µM (active)
Fc1ccc2nc(N3CCCCC3)sc2c1,,3.55 µM (active)
O=C(Nc1cccc(NC(=O)c2ccccc2[N+](=O)[O-])c1)c1ccccc1Cl,-5.61% (inactive),
COC(=O)c1ccc(-c2c(-c3ccccc3)ncc3cc(OC)c(OC)cc23)cc1,3.56% (inactive),
Cc1ccc(Nc2nc(N3CCOCC3)nc(N3CCOCC3)n2)cc1Cl,-5.97% (inactive),
COc1ccc2nc(NC(=O)NC3CCCCC3)sc2c1,,3.16 µM (active)
Cc1cccc(NC(=O)CSCC(=O)Nc2nnc(C3CC3)s2)c1,-1.19% (inactive),
COc1ccc(-c2noc(CNC(=O)C(C)Oc3ccccc3)n2)cc1 (configuration not stated),-2.92% (inactive),
O=C(Nc1ccccc1-c1nc2ccccc2[nH]c1=O)c1cccs1,-2.41% (inactive),
Cc1cc(N2CCOCC2)nc(-c2ccc(Br)cc2)n1,1.79% (inactive),
O=C(c1ccncc1)N1CCN(c2ccc3ccccc3n2)CC1,-0.852% (inactive),
O=C(Cc1nc2ccccc2[nH]c1=O)c1ccc(Cl)cc1,,3.16 µM (active)
c1csc(-c2cn3c(n2)SCC3)c1,10.9% (inactive),

Compound,activation,Potency
CN(C(=O)c1ccccn1)c1nnc(-c2ccccn2)s1,,2.51 µM (active)
CCCCOc1ccc(-c2nnc(-c3ccco3)o2)cc1,,1.58 µM (active)
CC(=O)c1sc(NC(=O)CCCOc2ccccc2C)nc1C,0.721% (inactive),
CC(C)N(C(=O)CSc1nnc(NC2CC2)s1)c1ccccc1,0.279% (inactive),
CC(=O)C[C@@H](O)CC(=O)[C@H]1OC(=O)CCCCCCc2ccccc21,-2.8% (inactive),
COc1ccc(Cl)cc1NC(=O)CN(C)CC(=O)Nc1ccc2c(c1)OCO2,-2.45% (inactive),
COc1ccc2c(c1OC)C(=O)c1ccccc1C2=O,,2.82 µM (active)
COc1ccc(-c2nnc3n2CCCCC3)cc1,-1.97% (inactive),
CCOc1ccc(NC(=O)COC(=O)C2CCC(=O)N2)c([N+](=O)[O-])c1 (configuration not stated),2.9% (inactive),
CCS(=O)(=O)Nc1ccc(C(=O)NCCSc2ccccc2)cc1,29.6% (inactive),
O=C(COC(=O)c1ncc(Cl)c(Cl)c1Cl)NCc1ccccc1,0.917% (inactive),
Cc1ccc(C(=O)N/C(=C/c2cccs2)C(=O)NCC2CCCO2)cc1 (configuration not stated),-0.594% (inactive),
CCOC(=O)N1CCC(NC(=O)c2cnn3ccccc23)CC1,-0.0909% (inactive),
Cc1ccc(-c2nc3c(cnn3-c3ccccc3)c(=O)o2)cc1,-2.25% (inactive),
COc1ccc([C@H]2CC(=O)C=C(c3ccc(OC(F)(F)F)cc3)C2)cc1OC,-9.62% (inactive),
Cc1ccccc1OCC(=O)Nc1ccc(N2CCN(C(=O)C(C)C)CC2)c(Cl)c1,-14.2% (inactive),
COCCN(Cc1ccccc1)C(=O)Cc1ccc(S(=O)(=O)N2CCOCC2)s1,-0.21% (inactive),
COc1ccc(C2Nc3ccccc3C(=O)N2c2ccc(Cl)cc2)cc1Cn1cc([N+](=O)[O-])cn1 (configuration not stated),,3.98 µM (active)
Cc1ccc(NC(=O)Cn2c(C)csc2=O)cc1,13.8% (inactive),
CC1(C)CN(c2ccc(-c3ccnc4ncnn34)cc2)C1=O,10.3% (inactive),
COc1cccc(C(=O)Nc2cccnc2)c1OC,-1.61% (inactive),
COc1cccc(-n2c(SCC(=O)NC3CCS(=O)(=O)C3)nc3ccccc3c2=O)c1 (configuration not stated),-2.85% (inactive),
COc1cc(C(=O)Nc2ncccc2C)ccc1OCC(=O)N1CCOCC1,-2.59% (inactive),

Compound,activation,Potency
CCN(CC(=O)NCc1ccc(Cl)cc1)C(=O)c1c(C)noc1C,-2.27% (inactive),
CS(=O)(=O)N1CCN(C(=O)Cc2ccccc2)CC1,-1.21% (inactive),
COc1ccc(-c2nnc3ccc(SCc4ccccc4)nn23)cc1,2.4% (inactive),
COc1ccccc1-c1sc2ccccc2c1-c1ccc(C(C)=O)cc1,17.3% (inactive),
COc1ccc(C)cc1NC(=O)CN1c2cccc3cccc(c23)S1(=O)=O,-1.54% (inactive),
Cc1nc(-c2ccc([N+](=O)[O-])cc2)c(-c2ccccc2)o1,-1.23% (inactive),
O=C(COC(=O)Cn1[nH]c(=O)c2ccccc2c1=O)Nc1ncc(Cl)cc1Cl,-0.303% (inactive),
Cc1ccc(NC(=O)c2cc3ccccc3o2)cc1,,3.16 µM (active)
COc1ccc(-c2nnc(SCC(=O)c3cccs3)o2)c(OC)c1,,2.24 µM (active)
O=C(Nc1ccccc1N1CCCCC1)c1ccc2nccnc2c1,-2.42% (inactive),
O=C(CSc1nc2ccccc2c(=O)n1-c1ccc(F)cc1)NC1CC1,-9.18% (inactive),
CN1CCC(N(C)S(=O)(=O)c2ccc(NC(=O)c3cccc(C#N)c3)cc2)CC1,-0.133% (inactive),
COc1ccc(OC)c(S(=O)(=O)Nc2c(C)nn(C)c2C)c1,-2.56% (inactive),
O=c1oc2ccc(C#CC3(O)CCCCC3)cc2cc1-n1cc(-c2ccsc2)nn1,0.191% (inactive),
COc1ccc(NC(=O)c2ccc(OC)cc2)cc1,,1.78 µM (active)
O=S(=O)(NCCCN1CCOCC1)c1ccc(F)c(Cl)c1,-5.25% (inactive),
CCOc1ccc2oc(C(=O)N(CC)CC(=O)Nc3ccc(NC(C)=O)cc3)c(C)c2c1,5.68% (inactive),
O=C(CN1CCN(S(=O)(=O)c2cccc(Cl)c2)CC1)N1CCCCC1,-1.44% (inactive),
COc1ccccc1CNC(=O)COC(=O)c1sc(C)nc1C,-2.69% (inactive),
COc1ccc(OCCCC(=O)Nc2cccc(S(=O)(=O)N3CCCCCC3)c2)cc1,4.23% (inactive),
Cc1cc(C(=O)COC(=O)CCCN2C(=O)c3ccccc3C2=O)c(C)n1C,-1.36% (inactive),
